Reference: PubChem BioAssay (NCI)
This is part of a sample that, as a whole, favours compounds with a hit. Of some 79,000 tested, about 15% had one in any assay. A number with no mark means an inactive call. The source made the active and inactive calls. Cut-off read from the data, not from the text of the source: active = growth inhibition above about 70%; inactive = the rest.

Experiments:
[1] = NCI Yeast Anticancer Drug Screen. Data for the rad50 strain (AID 155);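 note: 0% = growth of vehicle-only cultures of the same strain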; settings: S. cerevisiae rad50 strain growth inhibition; at 50.0 µM; hits give high values
How it was run: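 Cells are treated with compound, grown, and their growth is then scored against vehicle-only cultures of the same repair-deficient yeast strain.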

[2] = NCI Yeast Anticancer Drug Screen. Data for the mec2-1 strain (AID 157); settings: S. cerevisiae mec2-1 strain, at 50.0 µM, hits give high values
How it was run: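 Compounds were applied to mec2-1 yeast cells. Their growth was then compared with that of vehicle-treated cultures to give growth inhibition.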

[3] = NCI Yeast Anticancer Drug Screen. Data for the sgs1 mgt1 strain (AID 161);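 note: 0% = growth of cultures given vehicle only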; settings: S. cerevisiae sgs1 mgt1 strain, at 50.0 µM, hits give high values
How it was run: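 Percent growth inhibition was derived by comparing compound-exposed mutant yeast with vehicle-exposed cultures. The strain carries alterations in DNA damage repair.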

[4] = NCI Yeast Anticancer Drug Screen. Data for the cln2 rad14 strain (AID 165);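 note: 0% = growth equal to vehicle treated cultures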; settings: S. cerevisiae cln2 rad14 strain, at 50.0 µM, hits give high values
How it was run: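 Strain: cln2 rad14 yeast, altered in cell cycle control and DNA damage repair. Read-out: growth inhibition vs vehicle.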

[5] = NCI Yeast Anticancer Drug Screen. Data for the bub3 strain (AID 167); settings: S. cerevisiae bub3 mutant strain, at 50.0 µM, hits give high values
How it was run: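 Part of a panel of yeast mutants defective in DNA damage repair or cell cycle regulation. Each strain is grown with compound, and inhibition is calculated relative to solvent-treated cultures.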

[6] = NCI Yeast Anticancer Drug Screen. Data for the mlh1 rad18 strain (AID 175); settings: S. cerevisiae mlh1 rad18 strain growth inhibition; at 50.0 µM; hits give high values
How it was run: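 A repair-deficient yeast strain is exposed to test compound, and growth is scored relative to vehicle-treated controls.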

## CCOC(=O)Nc1ccc(F)c(C(F)(F)F)c1
[1]
  growth inhibition: -8.05%
[2]
  growth inhibition: 4.45%
[3]
  growth inhibition: 8.6%
[4]
  growth inhibition: -52.3%
[5]
  growth inhibition: 11.6%
[6]
  growth inhibition: -4.25%

## CCC(C)(C)c1ccccc1
[1]
  growth inhibition: 13.2%
[2]
  growth inhibition: 6%
[3]
  growth inhibition: 20%
[4]
  growth inhibition: 10.9%
[5]
  growth inhibition: 8.95%
[6]
  growth inhibition: 15.3%

## COC1=CC(=O)C(C2CC(=O)c3c(O)cc(O)cc3O2)=CC1=O (configuration not stated)
[1]
  growth inhibition: -4.2%
[2]
  growth inhibition: 0.85%
[3]
  growth inhibition: 11.2%
[4]
  growth inhibition: 7.95%
[5]
  growth inhibition: -20.8%
[6]
  growth inhibition: -63.9%

## CCN(CC)C1=Nc2ccccc2N(c2ccccc2)C(SC)=C1
[1]
  growth inhibition: -1.4%
[2]
  growth inhibition: -6.9%
[3]
  growth inhibition: 6.15%
[4]
  growth inhibition: -6.45%
[5]
  growth inhibition: 2.25%
[6]
  growth inhibition: 14.5%

## Nc1cccc(/C=C(/C(=O)O)c2ccc(Cl)cc2)c1
[1]
  growth inhibition: 3.4%
[2]
  growth inhibition: -4.45%
[3]
  growth inhibition: -7.3%
[4]
  growth inhibition: -38.9%
[5]
  growth inhibition: -15.6%
[6]
  growth inhibition: 0.15%

## O=C(O)C1C2C=CC(O2)C1C(=O)Nn1cccc1 (configuration not stated)
[1]
  growth inhibition: 6.5%
[2]
  growth inhibition: -7.5%
[3]
  growth inhibition: -17.6%
[4]
  growth inhibition: -12.8%
[5]
  growth inhibition: -16.6%
[6]
  growth inhibition: -6.75%

## CCOC(=O)C(=[N+]=[N-])C(O)C1OC(c2ccccc2)OCC1O (configuration not stated)
[1]
  growth inhibition: 12.8%
[2]
  growth inhibition: 18.1%
[3]
  growth inhibition: 18.9%
[4]
  growth inhibition: 22.1%
[5]
  growth inhibition: 9.15%
[6]
  growth inhibition: 24.7%

## CN(C)N=Nc1ccc(Cl)cc1
[1]
  growth inhibition: -5.15%
[2]
  growth inhibition: 21.9%
[3]
  growth inhibition: 16.6%
[4]
  growth inhibition: -56.6%
[5]
  growth inhibition: 35%
[6]
  growth inhibition: 8.3%

## Cc1c(C)c(C(Cl)(Cl)Cl)c(C)c(C)c1Br
[1]
  growth inhibition: -0.7%
[2]
  growth inhibition: 4.8%
[3]
  growth inhibition: -0.75%
[4]
  growth inhibition: 8.15%
[5]
  growth inhibition: 3.6%
[6]
  growth inhibition: -7.3%

## Cc1ncc(CO)c(Nc2ccccc2)n1
[1]
  growth inhibition: 1.85%
[2]
  growth inhibition: 5.8%
[3]
  growth inhibition: -0.25%
[4]
  growth inhibition: -25.5%
[5]
  growth inhibition: -4.8%
[6]
  growth inhibition: 8.4%

## OCc1sccc1-n1cccc1
[1]
  growth inhibition: -19.4%
[2]
  growth inhibition: -47.5%
[3]
  growth inhibition: -16.6%
[4]
  growth inhibition: 5.75%
[5]
  growth inhibition: -48.5%
[6]
  growth inhibition: -28.6%

## Nc1cc(Cl)ccc1S(=O)(=O)O
[1]
  growth inhibition: -7.1%
[2]
  growth inhibition: -1.8%
[3]
  growth inhibition: 2.1%
[4]
  growth inhibition: -48.8%
[5]
  growth inhibition: -15.1%
[6]
  growth inhibition: -4.4%

## O=S(=O)(Oc1ccc(OS(=O)(=O)c2ccccc2)cc1)c1ccccc1
[1]
  growth inhibition: -8.8%
[2]
  growth inhibition: 1%
[3]
  growth inhibition: -0.3%
[4]
  growth inhibition: 0.05%
[5]
  growth inhibition: 12.5%
[6]
  growth inhibition: 14.6%

## COc1ccc(-c2c(C#N)c(N)nc(C)c2-c2ccccc2)cc1
[1]
  growth inhibition: -26.4%
[2]
  growth inhibition: -10.8%
[3]
  growth inhibition: -6.85%
[4]
  growth inhibition: -24.6%
[5]
  growth inhibition: -5.65%
[6]
  growth inhibition: 16.9%

## CN(C)CC1CCCCCCC1=O (configuration not stated)
[1]
  growth inhibition: -6.45%
[2]
  growth inhibition: 12.7%
[3]
  growth inhibition: -8.55%
[4]
  growth inhibition: -8.1%
[5]
  growth inhibition: -8.85%
[6]
  growth inhibition: 12.8%

## C1COCCN1.C1COCCN1.N.N.[Cl-].[Pt+2]
[1]
  growth inhibition: -9.5%
[2]
  growth inhibition: -5.4%
[3]
  growth inhibition: -38.1%
[4]
  growth inhibition: -14.2%
[5]
  growth inhibition: -2.45%
[6]
  growth inhibition: -14.8%

## NC(=O)c1ncccc1C(=O)O
[1]
  growth inhibition: -9.2%
[2]
  growth inhibition: -9.65%
[3]
  growth inhibition: -18.6%
[4]
  growth inhibition: 2.3%
[5]
  growth inhibition: -13.6%
[6]
  growth inhibition: -12.2%

## c1ccc(-n2nnc3c2CCCC3)cc1
[1]
  growth inhibition: -3.2%
[2]
  growth inhibition: -1.6%
[3]
  growth inhibition: -6.1%
[4]
  growth inhibition: -23.8%
[5]
  growth inhibition: -25.6%
[6]
  growth inhibition: -1.65%

## CCCCCC/C=C\CCCCCCCCCC1=CC(=O)C=C(OC)C1=O
[1]
  growth inhibition: -1.35%
[2]
  growth inhibition: -10.2%
[3]
  growth inhibition: -19%
[4]
  growth inhibition: -83.8%
[5]
  growth inhibition: -31.4%
[6]
  growth inhibition: -11.7%

## CCOC(=O)Nc1ccc2c(c1Cl)C(=O)c1ccccc1C2=O
[1]
  growth inhibition: -6.85%
[2]
  growth inhibition: -18.1%
[3]
  growth inhibition: -0.2%
[4]
  growth inhibition: 5.65%
[5]
  growth inhibition: 14.3%
[6]
  growth inhibition: -15.6%

## Oc1c(CN2CCN(c3ccccc3)CC2)cc(Br)c2cccnc12
[1]
  growth inhibition: 34%
[2]
  growth inhibition: 19.9%
[3]
  growth inhibition: 41.4%
[4]
  growth inhibition: -0.3%
[5]
  growth inhibition: 9.4%
[6]
  growth inhibition: 39.6%

## CCOC(=O)NCCNC(=O)OCC
[1]
  growth inhibition: 8.8%
[2]
  growth inhibition: 0.3%
[3]
  growth inhibition: 1.45%
[4]
  growth inhibition: 6.65%
[5]
  growth inhibition: -11.7%
[6]
  growth inhibition: 3.6%

## CCCCCCCCc1ccccc1
[1]
  growth inhibition: 34.6%
[2]
  growth inhibition: 30.9%
[3]
  growth inhibition: 35.6%
[4]
  growth inhibition: 13.5%
[5]
  growth inhibition: 9.75%
[6]
  growth inhibition: 21.8%

## CS(=O)(=O)NCC1OC(n2cnc3c(N)ncnc32)C(O)C1O (configuration not stated)
[1]
  growth inhibition: 12.2%
[2]
  growth inhibition: -9.3%
[3]
  growth inhibition: 19%
[4]
  growth inhibition: -5.95%
[5]
  growth inhibition: 30.5%
[6]
  growth inhibition: 1.8%

## CC(=O)OCCOc1ccc(C(C)(C)C)cc1
[1]
  growth inhibition: 45%
[2]
  growth inhibition: -18.4%
[3]
  growth inhibition: 9.25%
[4]
  growth inhibition: 32.5%
[5]
  growth inhibition: 11.8%
[6]
  growth inhibition: 15.2%

## O=[N+]([O-])c1ccc(-c2cccc3ccccc23)c([N+](=O)[O-])c1
[1]
  growth inhibition: 15.7%
[2]
  growth inhibition: 34.9%
[3]
  growth inhibition: 17.1%
[4]
  growth inhibition: 15.9%
[5]
  growth inhibition: 33.5%
[6]
  growth inhibition: 21.1%

## CNc1ccc(Br)cc1[N+](=O)[O-]
[1]
  growth inhibition: -22.2%
[2]
  growth inhibition: -22.7%
[3]
  growth inhibition: -12.9%
[4]
  growth inhibition: -0.2%
[5]
  growth inhibition: -26.7%
[6]
  growth inhibition: -15.4%

## CN1C/C(=C\C=C\c2ccccc2)C(=O)/C(=C/C=C/c2ccccc2)C1
[1]
  growth inhibition: 66.7%
[2]
  growth inhibition: 16.9%
[3]
  growth inhibition: 14.8%
[4]
  growth inhibition: 11.8%
[5]
  growth inhibition: 11.2%
[6]
  growth inhibition: 0.2%

## C(=C\c1ccccc1)/C=N/N=C/C=C/c1ccccc1
[1]
  growth inhibition: -5.5%
[2]
  growth inhibition: -30.1%
[3]
  growth inhibition: -10.9%
[4]
  growth inhibition: -37%
[5]
  growth inhibition: 4.45%
[6]
  growth inhibition: -4%

## Cc1cc(=O)oc2cc(NC(=O)C(CCCN=C(N)N)NC(=O)OCc3ccccc3)ccc12 (configuration not stated)
[1]
  growth inhibition: 26.5%
[2]
  growth inhibition: -17.4%
[3]
  growth inhibition: 23.1%
[4]
  growth inhibition: -2.95%
[5]
  growth inhibition: -4.1%
[6]
  growth inhibition: 7.1%

## CCCCCCCCCCCc1cc(=O)n(-c2ccccc2)n1C
[1]
  growth inhibition: 98.8% (active)
[2]
  growth inhibition: 99.2% (active)
[3]
  growth inhibition: 99.2% (active)
[4]
  growth inhibition: 98.4% (active)
[5]
  growth inhibition: 98.5% (active)
[6]
  growth inhibition: 99% (active)

## COc1ccc(Cc2nc3c([nH]2)c(=O)n(C)c(=O)n3C)cc1
[1]
  growth inhibition: -0.05%
[2]
  growth inhibition: -14.1%
[3]
  growth inhibition: 0.05%
[4]
  growth inhibition: -50.8%
[5]
  growth inhibition: 1.2%
[6]
  growth inhibition: 1.2%

## Cc1ncc([N+](=O)[O-])n1CC[N+](C)([O-])CCCCn1ccnc1[N+](=O)[O-] (configuration not stated)
[1]
  growth inhibition: 16.9%
[2]
  growth inhibition: -20.6%
[3]
  growth inhibition: 20.6%
[4]
  growth inhibition: -41.5%
[5]
  growth inhibition: -3.95%
[6]
  growth inhibition: -9%

## Cn1nnc2c1C(=O)c1ccccc1C2=O
[1]
  growth inhibition: 0.6%
[2]
  growth inhibition: -14%
[3]
  growth inhibition: 29.4%
[4]
  growth inhibition: -50.3%
[5]
  growth inhibition: -8.5%
[6]
  growth inhibition: -0.7%

## CC(C)=CCC(C)c1ccncc1 (configuration not stated)
[1]
  growth inhibition: 1.9%
[2]
  growth inhibition: -9.15%
[3]
  growth inhibition: 9.45%
[4]
  growth inhibition: -9.05%
[5]
  growth inhibition: 15%
[6]
  growth inhibition: 7.4%

## O=[N+]([O-])c1cc(C=NCCCCCCN=Cc2ccc(Cl)c([N+](=O)[O-])c2)ccc1Cl
[1]
  growth inhibition: 6.9%
[2]
  growth inhibition: -3.85%
[3]
  growth inhibition: -9.75%
[4]
  growth inhibition: -19.3%
[5]
  growth inhibition: 4.35%
[6]
  growth inhibition: -0.9%

## COC(=O)c1cc(NC(=O)Nc2ccc(Cl)cc2[N+](=O)[O-])cc(C(=O)OC)c1
[1]
  growth inhibition: -21.4%
[2]
  growth inhibition: -13.3%
[3]
  growth inhibition: -14.1%
[4]
  growth inhibition: -68.2%
[5]
  growth inhibition: -2.35%
[6]
  growth inhibition: -11.1%
